Measurements as given in PubChem BioAssay (Tox21).
Records with an inconclusive call do not appear. A call without a number means that no potency is given here. A number with no mark means an inactive call. Activity calls are given as the source filed them. Unless noted, calls come from the whole dose curve; as a rule, active = well fitted curve in the direction sought with a large enough effect in the repeat runs; inconclusive = weak or mixed curves; inactive = no such curve, though single readings can be large; an effect the other way counts as inactive or inconclusive.

How the values were obtained:
[1] = qHTS assay to identify aromatase inhibitors - cell viability counter screen (AID 743084);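 note: cells stimulated with testosterone during compound exposure; nearly all actives have a fitted effect of over 55% in size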; note: potency is the fitted concentration of half-maximal effect
[2] = qHTS assay to identify small molecule that activate the aryl hydrocarbon receptor (AhR) signaling pathway - cell viability counter screen (AID 743086); note: nearly all actives have a fitted effect of over 45% in size; note: potency is the fitted concentration of half-maximal effect
How it was run: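 HepG2-AhR-luc (HG2L7.5c1) cells, 4000/well, were preincubated 5 h at 37C, exposed to compound in qHTS format for 24 hr at 37C, then given CellTiter-Fluor for 30 min; viability was read as fluorescence in the reporter wells.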

[3] = qHTS assay to identify small molecule phospholipidosis (PLD) inducers (AID 1259344; active = well fitted curve in the direction sought with a large enough effect; an effect the other way counts as inactive or inconclusive)
How it was run: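 HepG2 cells on collagen I, attached 4 h at 37 C, were co-treated with compound and LipidTOX Red dye for 24 h at 37 C, then fixed with paraformaldehyde plus Hoechst 33342 and imaged by high-content microscopy for phospholipid accumulation.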

[4] = target: Nuclear receptor subfamily 1 group I member 2 (Rattus norvegicus) (UniProt Q9R1A7); experiment: Rat pregnane X receptor (rPXR) activation by small molecules, qHTS assay (AID 1346983); conditions: rPXR luciferase reporter cells, One-Glo luminescence, 24 h; max activation: hits give high values; note: nearly all actives have a fitted effect of over 20% in size; note: potency is the fitted concentration of half-maximal effect
How it was run: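 Cell-based rPXR luciferase reporter assay, 2,000 cells per well, rested 5hr at 37 C before compound addition in DMSO, then 24 hr at 37 C. One-Glo reagent was added and luminescence read after 30 min at room temperature.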

[5] = target: Nuclear receptor subfamily 1 group I member 2 (Homo sapiens) (UniProt O75469); experiment: CYP3A4 induction through human pregnane X receptor (PXR) by small molecules, qHTS assay (AID 1346984); note: nearly all actives have a fitted effect of over 40% in size; note: potency is the fitted concentration of half-maximal effect
How it was run: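 Luminescence readout: luciferase signal after One-Glo (30 min, room temperature), following 3 h at 37C with 3uM final Luciferin-IPA P450 substrate. Cells were DPX-2 (HepG2, PXR/CYP3A4-luc co-transfected) dosed for 24 h.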

[6] = target: Nuclear receptor subfamily 1 group I member 2 (Homo sapiens) (UniProt O75469); experiment: Human pregnane X receptor (PXR) activation by small molecules, qHTS assay (AID 1346985); note: nearly all actives have a fitted effect of over 40% in size; note: potency is the fitted concentration of half-maximal effect
How it was run: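 DPX-2 cells (HepG2 co-transfected with a PXR response element and a CYP3A4-promoter luciferase construct) were seeded at 2,000 per well, rested 5 hr at 37C, then exposed to DMSO-dissolved compounds for 24 hr. Activation was read as luciferase luminescence.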

[7] = target: Aryl hydrocarbon receptor (Homo sapiens) (UniProt P35869); experiment: qHTS assay to identify small molecule that activate the aryl hydrocarbon receptor (AhR) signaling pathway (AID 743085); note: nearly all actives have a fitted effect of over 15% in size; note: potency is the fitted concentration of half-maximal effect;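 for activation: HG2L7.5c1 human HepG2 liver cells with stably integrated DRE-driven firefly reporter; series mostly up to about 70 µM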
How it was run: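 Steps: seed HepG2-AhR-luc cells; allow 5 h at 37C; pin-transfer test compound or vehicle; incubate 24 h at 37C; add viability dye (30 min, 37C) and read fluorescence; add luciferase substrate (30 min, RT) and read luminescence.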

[8] = target: Peroxisome proliferator-activated receptor gamma (Homo sapiens) (UniProt P37231); experiment: qHTS assay to identify small molecule agonists of the peroxisome proliferator-activated receptor gamma (PPARg) signaling pathway (AID 743094; active = well fitted activation curve with a large enough effect in the signal ratio in the repeat runs, not every such curve was filed as active; the % refers to the signal ratio)
How it was run: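 Beta-lactamase FRET fluorescence was the read-out after a 1 h room-temperature substrate step, following 17 h compound treatment at 37C of HEK293H cells expressing a UAS-driven bla reporter responsive to PPARg.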

Peroxisome proliferator-activated receptor gamma (Homo sapiens), sequence (P37231 whole entry, looked up): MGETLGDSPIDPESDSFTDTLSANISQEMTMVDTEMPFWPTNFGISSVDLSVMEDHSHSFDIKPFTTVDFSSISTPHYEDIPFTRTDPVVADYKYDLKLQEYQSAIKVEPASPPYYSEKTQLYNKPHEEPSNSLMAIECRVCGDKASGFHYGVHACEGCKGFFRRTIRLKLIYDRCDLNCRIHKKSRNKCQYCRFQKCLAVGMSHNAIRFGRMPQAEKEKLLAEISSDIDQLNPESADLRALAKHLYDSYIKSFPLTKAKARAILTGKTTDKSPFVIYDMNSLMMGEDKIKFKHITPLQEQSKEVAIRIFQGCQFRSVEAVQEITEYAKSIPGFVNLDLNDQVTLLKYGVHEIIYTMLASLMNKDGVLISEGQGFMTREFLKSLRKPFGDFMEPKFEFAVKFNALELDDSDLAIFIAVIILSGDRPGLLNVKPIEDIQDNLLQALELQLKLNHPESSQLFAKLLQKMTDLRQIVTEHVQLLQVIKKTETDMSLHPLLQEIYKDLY
Aryl hydrocarbon receptor (Homo sapiens), sequence (P35869 whole entry, looked up): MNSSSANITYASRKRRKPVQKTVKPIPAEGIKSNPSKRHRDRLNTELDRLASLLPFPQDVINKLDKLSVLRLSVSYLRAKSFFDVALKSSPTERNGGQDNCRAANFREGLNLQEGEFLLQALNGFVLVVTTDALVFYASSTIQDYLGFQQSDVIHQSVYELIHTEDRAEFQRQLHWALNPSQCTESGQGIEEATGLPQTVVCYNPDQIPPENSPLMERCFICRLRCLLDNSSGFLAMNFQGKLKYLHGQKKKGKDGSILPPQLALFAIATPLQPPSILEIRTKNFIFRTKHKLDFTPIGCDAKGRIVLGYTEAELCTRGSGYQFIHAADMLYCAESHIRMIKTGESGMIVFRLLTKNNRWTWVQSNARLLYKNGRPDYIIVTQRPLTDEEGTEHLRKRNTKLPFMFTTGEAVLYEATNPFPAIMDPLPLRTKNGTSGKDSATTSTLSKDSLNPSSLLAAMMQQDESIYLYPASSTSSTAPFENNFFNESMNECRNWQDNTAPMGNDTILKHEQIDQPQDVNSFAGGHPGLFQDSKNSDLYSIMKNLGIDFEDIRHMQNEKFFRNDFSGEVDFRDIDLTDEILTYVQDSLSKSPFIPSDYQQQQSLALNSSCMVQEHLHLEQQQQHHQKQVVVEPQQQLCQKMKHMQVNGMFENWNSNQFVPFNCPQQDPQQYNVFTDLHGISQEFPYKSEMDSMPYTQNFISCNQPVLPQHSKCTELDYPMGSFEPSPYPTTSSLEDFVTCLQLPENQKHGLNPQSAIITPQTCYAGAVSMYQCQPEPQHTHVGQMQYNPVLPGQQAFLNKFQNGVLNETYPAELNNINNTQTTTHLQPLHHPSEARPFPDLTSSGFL
Nuclear receptor subfamily 1 group I member 2 (Rattus norvegicus), sequence (Q9R1A7 whole entry, looked up): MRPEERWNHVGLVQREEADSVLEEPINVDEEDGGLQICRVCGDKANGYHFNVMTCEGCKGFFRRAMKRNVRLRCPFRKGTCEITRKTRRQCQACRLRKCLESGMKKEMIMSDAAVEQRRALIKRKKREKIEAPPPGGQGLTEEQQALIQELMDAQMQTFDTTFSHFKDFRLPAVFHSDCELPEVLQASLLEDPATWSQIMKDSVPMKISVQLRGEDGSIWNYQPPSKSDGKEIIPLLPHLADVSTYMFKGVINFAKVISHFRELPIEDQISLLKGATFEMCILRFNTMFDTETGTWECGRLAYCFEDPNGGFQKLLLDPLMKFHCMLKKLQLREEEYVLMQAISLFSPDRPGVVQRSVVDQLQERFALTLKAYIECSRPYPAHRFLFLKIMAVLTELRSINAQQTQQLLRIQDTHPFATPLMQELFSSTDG

Structure (SMILES) | Potency [1] | Potency [2] | Potency [3] | max activation [4] | Potency [5] | Potency [6] | Potency [7] | Potency [8] | Potency [4]
COc1ccc(C2(C#N)CCC(C(=O)O)CC2)cc1OC1CCCC1 (stereo unspecified) | inactive | inactive | inactive | -0.133% | inactive | inactive |  |  | 
NC(=O)c1ccc[n+]([C@@H]2O[C@H](COP(=O)([O-])OP(=O)(O)OC[C@H]3O[C@@H](n4cnc5c(N)ncnc54)[C@H](O)[C@@H]3O)[C@@H](O)[C@H]2O)c1 | inactive | inactive | inactive | -1.3% | inactive | inactive | inactive | inactive | 
CC(=O)Nc1c(I)c(C(=O)O)c(I)c(N(C)C(C)=O)c1I | inactive | inactive | inactive | -0.923% | inactive | inactive | inactive | inactive | 
CCN(CC)CCC(=O)N1c2ccccc2Sc2ccc(Cl)cc21 | inactive |  | inactive | 3.32% | 14.1 µM (active) | 14.1 µM (active) | inactive | inactive | 
COc1cc(/C=C/C(=O)N2CCN(CC(=O)N3CCCC3)CC2)cc(OC)c1OC | inactive | inactive | inactive | 0.536% | inactive | inactive | inactive | inactive | 
CN[C@@H]1[C@H](O[C@H]2[C@H](O[C@H]3[C@H](O)[C@@H](O)[C@H](N=C(N)N)[C@@H](O)[C@@H]3N=C(N)N)O[C@@H](C)[C@]2(O)C=O)O[C@@H](CO)[C@H](O)[C@H]1O | inactive | inactive | inactive | -1.83% | inactive | inactive | inactive | inactive | 
CN=C1C=CC(=C(c2ccc(N(C)C)cc2)c2ccc(N(C)C)cc2)C=C1 | 6.68 µM (active) | 6.68 µM (active) | inactive | -26% | inactive | inactive |  |  | 
C=CCOc1ccc(CC(=O)O)cc1Cl | inactive | inactive | inactive | -5.29% | inactive | inactive |  |  | 
CC(C)CCC[C@@H](C)[C@H]1CC(=O)C2=C3CC[C@H]4C[C@@H](O)CC[C@]4(C)[C@H]3CC[C@@]21C | inactive | inactive | inactive | -2.36% | inactive | inactive | inactive | inactive | 
CC1(C)S[C@@H]2[C@H](NC(=O)C(N)c3ccccc3)C(=O)N2[C@H]1C(=O)OC1OC(=O)c2ccccc21 (stereo partly specified) | inactive | inactive | inactive | -3.71% | inactive | inactive | inactive | inactive | 
CCOc1ccc(N=Nc2ccc(N)cc2N)cc1 | 21.1 µM (active) |  | inactive |  | inactive | inactive | 0.944 µM (active) | inactive | 3.16 µM (active)
C[N+]1(C)[C@@H]2CC(OC(=O)C(O)(c3cccs3)c3cccs3)C[C@H]1[C@@H]1O[C@@H]12 (stereo partly specified) | inactive |  | inactive | -1.38% | inactive | inactive | inactive | inactive | 
C[C@H](CCCC(C)(C)O)[C@H]1CC[C@H]2[C@@H]3CC=C4C[C@@H](O)CC[C@]4(C)[C@H]3CC[C@]12C | inactive | inactive | inactive | -4.18% | inactive | inactive | inactive | inactive | 
C[C@H](O)[C@H](O)[C@H]1CNc2nc(N)[nH]c(=O)c2N1 | inactive | inactive | inactive | -2.27% | inactive | inactive | inactive | inactive | 
CCCCC(C)(O)C/C=C/[C@H]1[C@H](O)CC(=O)[C@@H]1CCCCCCC(=O)OC (stereo partly specified) | inactive | inactive | inactive | -4.82% | inactive | inactive | inactive | inactive | 
COc1cc(-c2ccc(-[n+]3nc(-c4ccccc4)nn3-c3ccc([N+](=O)[O-])cc3)c(OC)c2)ccc1-[n+]1nc(-c2ccccc2)nn1-c1ccc([N+](=O)[O-])cc1 | 29.8 µM (active) | 26.6 µM (active) | inactive | -16% | inactive | inactive |  |  | 
CC(=O)N=c1sc(S(N)(=O)=O)nn1C | inactive | inactive | inactive | -1.62% | inactive | inactive | inactive | inactive | 
CC(C)[C@H](N)C(=O)OCC(CO)OCn1cnc2c(=O)[nH]c(N)nc21 (stereo partly specified) | inactive | inactive | inactive | -3.1% | inactive | inactive | inactive | inactive | 
CCCCC(=O)N(Cc1ccc(-c2ccccc2-c2nn[nH]n2)cc1)[C@@H](C(=O)O)C(C)C | inactive | inactive | inactive | -1.58% | inactive | inactive | inactive | inactive | 
CCCCCCCCCCCCOCCCN | inactive | inactive | inactive | -3.73% | inactive | inactive |  |  | 

Structure (SMILES) | Potency [1] | Potency [2] | Potency [3] | max activation [4] | Potency [5] | Potency [6] | Potency [7] | Potency [8] | Potency [4]
O=C(COc1ccc(Cl)cc1)OCCNC12CC3CC(CC(C3)C1)C2 | inactive | inactive | inactive | -5.06% | inactive | inactive | inactive | inactive | 
CCCC1C(=O)N2C(N(C)C)=Nc3ccc(C)cc3N2C1=O (stereo unspecified) | inactive | inactive | inactive | 5.29% | inactive | inactive |  |  | 
CC(Oc1ccccc1)C(=O)N[C@@H]1C(=O)N2[C@@H]1SC(C)(C)[C@@H]2C(=O)O (stereo partly specified) | inactive | inactive | inactive | -1.33% | inactive | inactive | inactive | inactive | 
CCN(CC)CCC(=O)N1c2ccccc2Sc2ccc(C(F)(F)F)cc21 | inactive |  | inactive | -1.59% | 1 µM (active) | 6.31 µM (active) | inactive | inactive | 
C=C1CC[C@H](O)CC1=C/C=C1\CCC[C@]2(C)[C@@H]([C@H](C)CCCC(C)(C)O)CC[C@@H]12 | inactive | inactive | inactive | -20.1% | inactive | inactive |  |  | 
OCCO[C@@H]1[C@@H](O)[C@H](O)[C@@H](CO)O[C@@H]1O | inactive |  | inactive | -3.49% | inactive | inactive | inactive | inactive | 
CO[C@@]1(NC(=O)C2SC(=C(C(N)=O)C(=O)O)S2)C(=O)N2C(C(=O)O)=C(CSc3nnnn3C)CS[C@@H]21 (stereo partly specified) | inactive | inactive | inactive | -1.7% | inactive | inactive | inactive | inactive | 
CC(O)CN(C)C (stereo unspecified) | inactive |  | inactive | -0.0612% | inactive | inactive | inactive | inactive | 
COC(F)(F)C(Cl)Cl | inactive | inactive | inactive | 0.553% | inactive | inactive | inactive | inactive | 
C[C@@H](O)[C@H]1C(=O)N2C(C(=O)[O-])=C(SC3Cn4cnc[n+]4C3)[C@H](C)[C@H]12 (stereo partly specified) | inactive |  | inactive | 0.401% | inactive | inactive | inactive | inactive | 
NCCCC[C@H](N)C(=O)O | inactive | inactive | inactive | -0.992% | inactive | inactive | inactive | inactive | 
CC[C@@]1(O)C[C@H](O[C@H]2C[C@H](N(C)C)[C@H](O[C@H]3C[C@H](O)[C@H](O[C@H]4CCC(=O)[C@H](C)O4)[C@H](C)O3)[C@H](C)O2)c2c(cc3c(c2O)C(=O)c2c(O)cccc2C3=O)[C@H]1C(=O)OC | 26.6 µM (active) | 0.668 µM (active) | inactive | -18.5% | inactive | inactive |  |  | 
CS(=O)(=O)c1ccc(C2=C(c3ccccc3)C(=O)OC2)cc1 | inactive |  | inactive | -0.681% | inactive | inactive | inactive | inactive | 
O=[N+]([O-])O[C@@H]1CO[C@H]2[C@@H]1OC[C@@H]2O | inactive | inactive | inactive | -3.54% | inactive | inactive |  |  | 
Cc1ncc(C[n+]2csc(CCOP(=O)(O)OP(=O)(O)O)c2C)c(N)n1 | inactive | inactive | inactive | -0.276% | inactive | inactive | inactive | inactive | 
CCOC(=O)c1c[nH]c2cc(OCC(C)C)c(OCC(C)C)cc2c1=O | inactive | inactive | inactive | -0.745% | inactive | inactive |  | inactive | 
O=C(O)CCC/C=C\C[C@@H]1[C@@H](/C=C/[C@@H](O)COc2cccc(C(F)(F)F)c2)[C@H](O)C[C@@H]1O | inactive | inactive | inactive | -3.83% | inactive | inactive |  | inactive | 
O=C(OC1C[C@@H]2CC3C[C@H](C1)N2CC3=O)c1c[nH]c2ccccc12 (stereo partly specified) | inactive |  | inactive | 6.05% | inactive | inactive |  | inactive | 
CC(C)N=c1cc2n(-c3ccc(Cl)cc3)c3ccccc3nc-2cc1Nc1ccc(Cl)cc1 |  | inactive | inactive | -3.58% | inactive | inactive | inactive | inactive | 
CCCCCCCCCCCCCC[n+]1ccc(C)cc1 |  |  | inactive | -19.6% | inactive | inactive | inactive |  | 
